In PubChem BioAssay (NCATS):
Several values for one entry are separate records, joined by “and”; a condition that tells them apart may be missing. Identical values can stand only once. Values without a mark were called inactive. Inconclusive results are not listed. Entries that show only a call come without a potency. Activity calls are given as the source filed them. Unless noted, calls follow the shape of the dose curve; as a rule, active = well fitted curve in the direction sought with a large enough effect; inconclusive = small, poorly fitted or top-dose-only effect, or another doubt; inactive = no such curve, though single readings can be large; an effect the other way counts as inactive or inconclusive.

Assays:
[1] = AP1 Signaling Pathway (AID 357; active = well fitted curve in either direction with a large enough effect, not every such curve was filed as active); settings: ME-180 AP-1-bla reporter, EGF-induced, beta-lactamase ratio, 5 h; at 7.69 µM (top of the series) unless noted
How it was run: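 Modulation of EGF-driven AP-1 transcription was assessed with a beta-lactamase reporter in ME-180 cells. Compound and EC50 EGF were co-incubated 5 hours at 37 °C before 2.5-hour CCF4 loading at room temperature and dual-emission reading.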

[2] = molecular target: Cytochrome P450 1A2 (Homo sapiens) (UniProt P05177); experiment: p450-cyp1a2 (AID 410; calls by dose curve; also: potency is read from the fitted curve at half-maximal effect)
How it was run: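 20nM CYP1A2, 100uM Luciferin-ME (=Km), 100mM KPO4; cpd 10 min RT; +NADPH regen, 60 min RT; stop/detect 20 min; luminescence. Normalized to furafylline 57 uM = full inhibition.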

[3] = NFAT Signaling Pathway (AID 444; active = well fitted curve in either direction with a large enough effect, not every such curve was filed as active;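 also: carbachol stimulus at about its EC50 of 1 µM final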); settings: Jurkat NFAT-bla M1, carbachol, beta-lactamase ratio, 5 h; at 7.69 µM (top of the series) unless noted
How it was run: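 Jurkat cells with NFAT-driven β-lactamase reporter and co-expressed M1 receptor, stimulated with carbachol (final 1 uM, ~EC50), compound titration, 5 h at 37 °C. CCF4 loaded 1 h at RT; 460/530 nm ratio gave %activity and AC50.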

[4] = Stat Signaling Pathway (AID 446; active = well fitted curve in either direction with a large enough effect, not every such curve was filed as active;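 also: ME-180 cervical cancer cells given 40 pM IL-6 alongside compound; SIE-controlled beta-lactamase reporter measured as 460/530 nm FRET emission ratio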); settings: ME-180 SIE beta-lactamase reporter, IL-6 stimulated, 5 h; at 7.69 µM (top of the series) unless noted
How it was run: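 Compound effects on IL-6-induced STAT reporter activity were measured in ME-180 cells. After overnight culture, cells were co-treated with 40 pM IL-6 for 5 hrs before beta-lactamase substrate loading at room temperature.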

[5] = molecular target: Glucocorticoid receptor (Homo sapiens) (UniProt P04150); experiment: GR-GFP Redistribution (AID 450;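 active = compounds whose dose series gives a full or clear partial fitted curve of increased nuclear translocation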; also: potency is read from the fitted curve at half-maximal effect); settings: U2OS GR-GFP nuclear translocation, laser cytometry, 2 h
[6] = molecular target: Glucocorticoid receptor (Homo sapiens) (UniProt P04150); experiment: GR-EFC Redistribution (AID 451; calls by dose curve; also: potency is read from the fitted curve at half-maximal effect); settings: CHO-K1 GR-EFC translocation, beta-gal luminescence, 2 h
How it was run: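 CHO-K1 cells expressing nuclear EA and GR-ED fragments of b-gal; compounds titrated up to 46 uM final, 2 h at 37 C. GR nuclear translocation read as complemented b-gal luminescence after 1 h RT detection.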

[7] = molecular target: Mitogen-activated protein kinase 10 (Mus musculus) (UniProt Q61831); experiment: JNK3 AlphaScreen Assay (AID 530; active = well fitted curve in either direction with a large enough effect, not every such curve was filed as active;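 also: kinase came from lysate of stimulated human HepG2 cells; signal reports phosphorylation of biotinylated GST-cJun 1-79 at Ser73 with 10 µM ATP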)
How it was run: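 HepG2 lysate (IL-1b/TNFa pre-activated) + biotin-GST-cJun 1-79 + anti-pSer73 cJun; cpd titration, 15 min RT; ATP 10 uM start; Tris pH 7.6, MgCl2, DTT, vanadate; beads in EDTA buffer; AlphaScreen.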

[8] = molecular target: 3',5'-cyclic-AMP phosphodiesterase 4B (Homo sapiens) (UniProt Q07343); experiment: qHTS Assay for Inhibitors of PDE-IV (AID 607; active = well fitted activation curve with a large enough effect in the main read-out, with a control signal flat, not every such curve was filed as active)
How it was run: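 ACTOne HEK293 cells carry a modified cAMP-gated CNG channel and express endogenous PDE4; plated 1000 cells/well, compounds up to 22.9 uM final. Membrane-potential dye fluorescence (ex 535/em 590) was read; parental cells received 10 uM forskolin + 100 uM RO 20-1724.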

[9] = molecular target: Cytochrome P450 2C9 (Homo sapiens) (UniProt P11712); experiment: qHTS Assay for Inhibitors and Substrates of Cytochrome P450 2C9 (AID 883); also: potency is read from the fitted curve at half-maximal effect; nearly all actives have a fitted effect of over 60% in size
How it was run: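 10nM CYP2C9 + 100uM Luciferin-H (=KM), 25mM KPO4; cpd 10 min 37C; NADPH regen, 60 min 37C; stop/detect with P450 Glo-Buffer 20 min; luminescence. Norm. to 57uM sulphaphenazole as full inhibition.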

[10] = molecular target: Cytochrome P450 2C19 (Homo sapiens) (UniProt P33261); experiment: qHTS Assay for Inhibitors and Substrates of Cytochrome P450 2C19 (AID 899); also: nearly all actives have a fitted effect of over 60% in size; also: potency is read from the fitted curve at half-maximal effect
How it was run: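 Luminescent read-out of luciferin formed from Luciferin-H EGE (10uM, equal to KM). Enzyme 5nM in 50mM KPO4; compound added, 10 min at 37C, then NADPH regenerating system for 60 min at 37C. Full inhibition defined by 57uM ketoconazole.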

[11] = molecular target: Cytochrome P450 3A4 (Homo sapiens) (UniProt P08684); experiment: qHTS Assay for Activators of Cytochrome P450 3A4 (AID 885); also: nearly all actives have a fitted effect of over 65% in size
How it was run: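 CYP3A4 activity: Luciferin-PPXE O-dealkylation, 25uM substrate, 200mM KPO4, RT throughout. Read-out is luciferase luminescence; higher values reflect activation.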

[12] = qHTS Assay for Identification of Small Molecule Antagonists for NFkB Signaling Pathway (AID 895; active = well fitted inhibition curve with a large enough effect in the signal ratio, with a control signal flat, not every such curve was filed as active; the % refers to the signal ratio; also: potency is read from the fitted curve at half-maximal effect)
How it was run: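 ME-180 NFkB-bla cells (beta-lactamase under NFkB response element), plated overnight, treated with compound then 10 pM TNF alpha (about EC50) for 5 hrs at 37 C. LiveBLAzer FRET read at 460/530 nm emission, 405 nm excitation.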

[13] = molecular target: Muscarinic acetylcholine receptor M1 (Rattus norvegicus) (UniProt P08482); experiment: qHTS Assay for Antagonists of Acetylcholine Muscarinic M1 Receptor: Measurement of IP-One Response (AID 944); also: nearly all actives have a fitted effect of over 75% in size; also: potency is read from the fitted curve at half-maximal effect
How it was run: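 Read-out: HTRF competition between d2-IP1 and Eu-cryptate anti-IP1 antibody, emission 620 and 665 nm. Stimulus was carbachol, EC80 (200 nM), for 30 min in M1-CHO cells (rat receptor), after 10 min compound pre-treatment.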

[14] = molecular target: Pyruvate kinase (Leishmania mexicana) (UniProt Q27686); experiment: qHTS Validation Assay for Inhibitors of Leishmania Mexicana Pyruvate Kinase (AID 945)
How it was run: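 Eight-point qHTS titrations in triplicate, data normalized to DMSO neutral control. Reaction: 0.2 nM LmPYK E451W mutant, 0.5 mM PEP, 0.1 mM ADP, 7 mM MgCl2, pH 7.2, one hour at room temperature; luminescent ATP detection.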

[15] = molecular target: Pyruvate kinase PKM (Homo sapiens) (UniProt P14618); experiment: qHTS Assay for Activators of Human Muscle Pyruvate Kinase (AID 954; active = well fitted curve in the direction sought with a large enough effect, not every such curve was filed as active)
How it was run: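 A coupled luminescent readout tracked ATP made from ADP by purified PKM2. Final conditions included 0.1 nM enzyme, PEP and ADP at 0.5 and 0.1 mM, pH 7.2 imidazole buffer with BSA, and a one-hour room-temperature reaction.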

[16] = molecular target: Alpha-galactosidase A (Homo sapiens) (UniProt P06280); experiment: Counterscreen for Glucocerebrosidase Inhibitors: qHTS Assay for Human alpha-Galactosidase at pH 4.5 (AID 992)
How it was run: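 Citrate buffer pH 4.5, Tween-20 0.005%. Enzyme 2 nM, substrate 80 uM, 20 min RT. Stop pH 10. Fluorescence Ex 365/Em 440. AC50 by Hill fit.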

[17] = molecular target: Cytochrome P450 2D6 (Homo sapiens) (UniProt P10635); experiment: qHTS Assay for Inhibitors and Substrates of Cytochrome P450 2D6 (AID 891);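 also: luciferin methyl ether substrate demethylated by CYP2D6 with NADPH regeneration; nearly all actives have a fitted effect of over 60% in size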
How it was run: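 Luminescent read-out of luciferin formed by 5 nM human CYP2D6 demethylating 30 uM Luciferin-ME EGE (Km level) over 60 min at room temperature after NADPH regeneration addition. Data normalized to full inhibition by 1.43 uM quinidine.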

[18] = molecular target: Muscarinic acetylcholine receptor M1 (Rattus norvegicus) (UniProt P08482); experiment: qHTS Assay for Antagonists of Acetylcholine Muscarinic M1 Receptor: Kinetic Measurement of Intracellular Calcium Response (AID 943); also: nearly all actives have a fitted effect of over 75% in size; also: potency is read from the fitted curve at half-maximal effect;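 as to activity change, negative = inhibition: Fluo-4 calcium signal as peak divided by basal fluorescence over 4 min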
How it was run: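 Read-out: peak over basal Fluo-4 fluorescence, kinetic at 1 Hz for 4 min after EC80 carbachol (100 nM final). Rat M1-CHO cells, dye loaded 1 h at 37C, compound added 10 min before agonist.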

[19] = molecular target: Ubiquitin carboxyl-terminal hydrolase 1 (Homo sapiens) (UniProt O94782); experiment: Inhibitors of USP1/UAF1: Pilot qHTS (AID 504865); also: potency is read from the fitted curve at half-maximal effect; nearly all actives have a fitted effect of over 35% in size
How it was run: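 1nM USP1/UAF1 + cpd, 15 min RT; start w/ Ub-Rho 150nM final; kinetic FL 480/540 nm, 6 reads q60 s. Buffer 50mM HEPES pH 7.8, 0.5mM EDTA, 1mM TCEP, 0.01% Tween-20, 0.1 mg/ml BSA.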

Sequence of Cytochrome P450 2C19 (Homo sapiens) (P33261 whole entry, looked up): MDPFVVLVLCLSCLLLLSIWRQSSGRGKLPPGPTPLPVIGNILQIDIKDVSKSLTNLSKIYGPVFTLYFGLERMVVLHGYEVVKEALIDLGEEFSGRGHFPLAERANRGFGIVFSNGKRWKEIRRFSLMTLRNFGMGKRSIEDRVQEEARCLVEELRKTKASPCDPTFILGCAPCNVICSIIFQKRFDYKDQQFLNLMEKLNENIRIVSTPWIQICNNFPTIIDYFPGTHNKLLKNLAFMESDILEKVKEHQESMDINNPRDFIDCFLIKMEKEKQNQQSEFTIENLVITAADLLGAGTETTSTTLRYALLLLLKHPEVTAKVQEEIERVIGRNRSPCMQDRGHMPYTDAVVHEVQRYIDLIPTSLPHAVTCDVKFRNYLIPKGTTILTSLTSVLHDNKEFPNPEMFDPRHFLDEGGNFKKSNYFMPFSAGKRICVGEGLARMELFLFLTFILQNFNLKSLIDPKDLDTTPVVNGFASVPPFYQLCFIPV
Sequence of Alpha-galactosidase A (Homo sapiens) (P06280 whole entry, looked up): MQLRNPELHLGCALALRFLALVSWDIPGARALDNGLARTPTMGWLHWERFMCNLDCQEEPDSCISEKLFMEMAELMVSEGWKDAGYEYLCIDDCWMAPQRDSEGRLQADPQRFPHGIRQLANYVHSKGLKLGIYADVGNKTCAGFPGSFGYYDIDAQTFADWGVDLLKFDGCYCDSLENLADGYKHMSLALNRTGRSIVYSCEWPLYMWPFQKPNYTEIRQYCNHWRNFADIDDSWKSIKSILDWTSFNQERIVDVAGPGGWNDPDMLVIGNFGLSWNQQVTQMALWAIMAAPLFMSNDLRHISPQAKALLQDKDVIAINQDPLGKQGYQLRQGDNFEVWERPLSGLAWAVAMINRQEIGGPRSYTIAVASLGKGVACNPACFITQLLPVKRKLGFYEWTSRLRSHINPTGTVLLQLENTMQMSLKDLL
Sequence of Glucocorticoid receptor (Homo sapiens) (P04150 whole entry, looked up, the tested form may be a part): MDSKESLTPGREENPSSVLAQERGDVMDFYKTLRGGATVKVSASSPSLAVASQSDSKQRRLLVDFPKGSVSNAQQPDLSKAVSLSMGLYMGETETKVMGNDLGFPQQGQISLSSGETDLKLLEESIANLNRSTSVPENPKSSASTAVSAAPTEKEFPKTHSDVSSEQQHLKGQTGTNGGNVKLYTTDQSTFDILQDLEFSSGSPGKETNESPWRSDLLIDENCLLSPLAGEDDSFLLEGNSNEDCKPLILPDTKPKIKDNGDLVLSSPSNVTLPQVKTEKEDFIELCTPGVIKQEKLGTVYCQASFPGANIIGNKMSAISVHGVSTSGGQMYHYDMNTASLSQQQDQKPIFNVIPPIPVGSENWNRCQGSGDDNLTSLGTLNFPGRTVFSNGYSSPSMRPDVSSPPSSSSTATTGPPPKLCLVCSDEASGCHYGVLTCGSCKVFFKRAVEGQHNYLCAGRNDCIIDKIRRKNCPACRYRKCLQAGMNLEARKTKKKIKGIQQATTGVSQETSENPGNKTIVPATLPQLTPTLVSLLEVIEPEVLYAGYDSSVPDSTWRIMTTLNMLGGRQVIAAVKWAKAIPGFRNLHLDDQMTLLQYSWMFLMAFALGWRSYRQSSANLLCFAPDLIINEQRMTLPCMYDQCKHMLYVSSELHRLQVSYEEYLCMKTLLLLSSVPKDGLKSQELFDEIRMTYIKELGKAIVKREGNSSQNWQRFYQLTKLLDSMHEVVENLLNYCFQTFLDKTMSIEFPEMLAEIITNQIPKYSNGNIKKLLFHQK
Sequence of 3',5'-cyclic-AMP phosphodiesterase 4B (Homo sapiens) (Q07343 whole entry, looked up): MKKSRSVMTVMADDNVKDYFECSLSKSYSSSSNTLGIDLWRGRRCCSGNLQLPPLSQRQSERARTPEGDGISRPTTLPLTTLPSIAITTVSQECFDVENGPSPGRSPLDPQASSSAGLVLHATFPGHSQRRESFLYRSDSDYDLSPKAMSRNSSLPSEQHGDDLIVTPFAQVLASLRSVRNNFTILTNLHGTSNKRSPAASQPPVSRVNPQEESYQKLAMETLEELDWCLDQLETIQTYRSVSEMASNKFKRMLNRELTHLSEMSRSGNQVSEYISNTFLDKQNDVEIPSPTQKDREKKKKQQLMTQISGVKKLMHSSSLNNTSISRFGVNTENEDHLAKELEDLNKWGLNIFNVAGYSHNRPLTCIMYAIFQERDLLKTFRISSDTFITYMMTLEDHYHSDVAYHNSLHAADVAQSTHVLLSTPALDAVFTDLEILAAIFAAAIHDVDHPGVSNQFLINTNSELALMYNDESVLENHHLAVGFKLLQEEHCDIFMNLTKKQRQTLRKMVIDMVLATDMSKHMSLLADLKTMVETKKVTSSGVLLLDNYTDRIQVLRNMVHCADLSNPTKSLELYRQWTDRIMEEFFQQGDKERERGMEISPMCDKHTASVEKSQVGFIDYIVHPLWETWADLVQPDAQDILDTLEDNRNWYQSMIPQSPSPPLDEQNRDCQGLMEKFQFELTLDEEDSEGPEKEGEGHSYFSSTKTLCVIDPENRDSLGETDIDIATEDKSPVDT
Sequence of Pyruvate kinase PKM (Homo sapiens) (P14618 whole entry, looked up): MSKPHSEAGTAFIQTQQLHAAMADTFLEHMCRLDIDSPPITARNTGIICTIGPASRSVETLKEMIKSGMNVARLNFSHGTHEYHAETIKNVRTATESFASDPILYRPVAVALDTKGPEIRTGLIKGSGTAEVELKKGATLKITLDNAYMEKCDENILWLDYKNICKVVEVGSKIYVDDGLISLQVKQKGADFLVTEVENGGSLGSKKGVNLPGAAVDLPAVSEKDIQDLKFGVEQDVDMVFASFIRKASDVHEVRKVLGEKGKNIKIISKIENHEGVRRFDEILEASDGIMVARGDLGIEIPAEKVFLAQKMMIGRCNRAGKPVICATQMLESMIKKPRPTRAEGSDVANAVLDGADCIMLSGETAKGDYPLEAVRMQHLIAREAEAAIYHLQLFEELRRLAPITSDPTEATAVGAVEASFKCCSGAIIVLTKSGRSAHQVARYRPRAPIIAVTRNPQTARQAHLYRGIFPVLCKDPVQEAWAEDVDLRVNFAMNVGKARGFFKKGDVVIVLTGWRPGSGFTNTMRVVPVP
Sequence of Cytochrome P450 1A2 (Homo sapiens) (P05177 whole entry, looked up): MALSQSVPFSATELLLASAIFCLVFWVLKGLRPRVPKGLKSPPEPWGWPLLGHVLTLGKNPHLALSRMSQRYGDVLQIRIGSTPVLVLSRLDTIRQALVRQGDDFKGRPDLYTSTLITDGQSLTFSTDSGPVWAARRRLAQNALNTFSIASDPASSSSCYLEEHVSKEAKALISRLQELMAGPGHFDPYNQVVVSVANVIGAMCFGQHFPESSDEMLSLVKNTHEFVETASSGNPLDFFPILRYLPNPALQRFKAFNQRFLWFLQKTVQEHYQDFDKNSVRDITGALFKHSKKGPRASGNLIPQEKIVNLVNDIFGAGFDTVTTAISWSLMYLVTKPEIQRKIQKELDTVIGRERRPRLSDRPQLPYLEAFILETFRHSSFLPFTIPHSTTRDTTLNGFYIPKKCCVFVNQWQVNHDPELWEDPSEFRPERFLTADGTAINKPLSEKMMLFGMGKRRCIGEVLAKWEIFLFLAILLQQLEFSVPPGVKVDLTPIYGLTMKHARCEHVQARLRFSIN
Sequence of Pyruvate kinase (Leishmania mexicana) (Q27686 2-499 E452W): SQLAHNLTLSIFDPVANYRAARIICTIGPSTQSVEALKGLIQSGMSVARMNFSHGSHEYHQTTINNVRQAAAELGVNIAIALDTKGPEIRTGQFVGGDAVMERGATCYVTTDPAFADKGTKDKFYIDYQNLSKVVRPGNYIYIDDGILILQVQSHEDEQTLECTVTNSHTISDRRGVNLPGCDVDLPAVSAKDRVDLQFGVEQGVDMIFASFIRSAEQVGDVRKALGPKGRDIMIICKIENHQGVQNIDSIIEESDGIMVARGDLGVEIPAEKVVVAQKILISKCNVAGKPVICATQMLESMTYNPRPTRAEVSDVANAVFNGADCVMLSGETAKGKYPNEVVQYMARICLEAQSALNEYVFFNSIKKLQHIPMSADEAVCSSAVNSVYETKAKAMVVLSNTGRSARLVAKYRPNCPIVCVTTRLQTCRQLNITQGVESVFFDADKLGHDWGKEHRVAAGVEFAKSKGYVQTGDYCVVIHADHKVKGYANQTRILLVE
Sequence of Muscarinic acetylcholine receptor M1 (Rattus norvegicus) (P08482 whole entry, looked up): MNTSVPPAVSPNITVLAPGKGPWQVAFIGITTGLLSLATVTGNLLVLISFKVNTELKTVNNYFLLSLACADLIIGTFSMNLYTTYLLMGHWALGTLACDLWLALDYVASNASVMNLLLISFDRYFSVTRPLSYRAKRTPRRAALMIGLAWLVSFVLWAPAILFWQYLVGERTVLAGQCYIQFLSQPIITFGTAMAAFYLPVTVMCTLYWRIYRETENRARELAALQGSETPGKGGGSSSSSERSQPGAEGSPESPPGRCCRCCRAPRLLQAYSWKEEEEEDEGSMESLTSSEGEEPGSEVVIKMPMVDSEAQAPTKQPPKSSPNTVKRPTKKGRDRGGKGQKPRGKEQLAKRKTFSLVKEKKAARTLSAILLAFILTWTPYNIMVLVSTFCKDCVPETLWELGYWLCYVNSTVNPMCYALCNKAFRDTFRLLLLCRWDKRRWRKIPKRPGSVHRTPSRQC
Sequence of Cytochrome P450 3A4 (Homo sapiens) (P08684 whole entry, looked up): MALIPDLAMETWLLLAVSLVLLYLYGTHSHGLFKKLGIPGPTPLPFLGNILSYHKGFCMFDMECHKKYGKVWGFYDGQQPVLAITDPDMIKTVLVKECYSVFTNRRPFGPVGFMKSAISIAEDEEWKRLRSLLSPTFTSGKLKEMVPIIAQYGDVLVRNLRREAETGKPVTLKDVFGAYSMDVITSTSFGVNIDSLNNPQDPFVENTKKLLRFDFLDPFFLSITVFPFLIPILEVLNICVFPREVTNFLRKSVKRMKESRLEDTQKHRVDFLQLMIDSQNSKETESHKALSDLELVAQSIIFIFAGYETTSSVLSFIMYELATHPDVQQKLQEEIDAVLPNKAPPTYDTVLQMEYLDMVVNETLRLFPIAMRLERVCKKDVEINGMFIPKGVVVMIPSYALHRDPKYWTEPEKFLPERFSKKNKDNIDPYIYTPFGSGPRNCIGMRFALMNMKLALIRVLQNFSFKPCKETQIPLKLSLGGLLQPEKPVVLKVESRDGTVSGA

Row | Compound | activity change, negative = inhibition [1] | Potency [2] | activity change, negative = inhibition [3] | activity, negative = inhibition [4] | Potency [5] [µM] | Potency [6] [µM] | Potency [7] | outcome [8] | Potency [9] | Potency [10] | Potency [11] | Potency [12] | Potency [13] | outcome [14] | outcome [15] | outcome [16] | Potency [17] | Potency [18] | Potency [19]
1 | CC(C)[C@@]1(NC(=O)[C@H]2C[C@H]3c4cccc5[nH]cc(c45)C[C@@H]3N(C)C2)O[C@]2(O)[C@H]3CCCN3C(=O)[C@H](Cc3ccccc3)N2C1=O | -10% [at 38 µM] | inactive | 1.76% [at 38 µM] | -34.2% [at 38 µM] | > 46 | > 46 | inactive | inactive | 2.51 µM (active) | 6.31 µM (active) |  |  |  |  |  |  |  |  | 
2 | COc1ccc2c(c1O)-c1cccc3c1[C@H](C2)N(C)CC3 | -2.14% [at 38 µM] | 3.98 µM (active) | -9.88% [at 38 µM] | 28.1% [at 38 µM] | > 46 | > 46 | inactive |  |  |  | inactive | inactive | inactive | inactive | inactive | inactive |  |  | 
3 | COc1cc([C@@H](O)CN)ccc1O | -3.13% [at 38 µM] | inactive | 6.77% [at 38 µM] | 3.87% [at 38 µM] | > 46 | > 46 | inactive |  |  |  |  |  | inactive | inactive | inactive | inactive |  |  | 
4 | CC(=O)c1c(O)c(C)c(O)c(Cc2c(O)c3c(c(C(=O)/C=C\c4ccccc4)c2O)OC(C)(C)C=C3)c1O | -26.6% [at 38 µM] | 12.6 µM (active) and 31.6 µM (active) |  | -35.6% [at 38 µM] | > 46 |  | inactive | inactive | 0.631 µM (active) | 2 µM (active) | inactive | 0.794 µM (active) | inactive | inactive | inactive | inactive | inactive | inactive | 79.4 µM (active)
5 | COC(=O)[C@H](N)CCCN=C(N)N[N+](=O)[O-] | -2.03% [at 38 µM] | inactive | 13% [at 38 µM] | 3% [at 38 µM] | > 46 | > 46 | inactive | inactive |  |  |  | inactive | inactive | inactive | inactive | inactive |  |  | 
6 | CCN(CC)c1ncnc2c1ncn2[C@@H]1O[C@@H](COP(=O)(O)OP(=O)(O)C(Br)(Br)P(=O)(O)O)[C@H](O)[C@@H]1O | 6.32% [at 38 µM] | inactive | 8.54% [at 38 µM] | -1.38% [at 38 µM] | > 46 | > 46 | inactive | inactive |  |  |  |  | inactive | inactive | inactive | inactive |  | inactive | 
7 | CCn1cnc2c(Nc3cccc(Cl)c3)nc(N[C@@H]3CCCC[C@H]3N)nc21 | -111% [at 38 µM] (active) | 15.8 µM (active) | -119% [at 38 µM] (active) | -30.2% [at 38 µM] (active) | > 46 | > 46 | inactive | inactive |  | inactive | inactive |  |  | inactive | inactive | inactive |  |  | 
8 | CC(C)N[C@@H](C)Cc1ccc(I)cc1 | 17.5% [at 38 µM] | 10 µM (active) | -29.8% [at 38 µM] | -4.05% [at 38 µM] | > 46 | > 46 | inactive | inactive |  |  |  |  | 14.1 µM (active) | inactive | inactive | inactive |  | 8.91 µM (active) | 
9 | NC[C@H](O)c1cc(O)c(O)cc1F | -2.42% [at 38 µM] | inactive | 4.54% [at 38 µM] | 10.9% [at 38 µM] | > 46 | > 46 |  | inactive |  |  | inactive | inactive | inactive | inactive | inactive | inactive |  |  | 
10 | CC(C)C[C@H](NP(=O)(O)O[C@@H]1O[C@@H](C)[C@@H](O)[C@@H](O)[C@H]1O)C(=O)N[C@@H](Cc1c[nH]c2ccccc12)C(=O)O | 5.95% [at 38 µM] | inactive | 9.26% [at 38 µM] | 14.9% [at 38 µM] | > 46 | > 46 | inactive |  |  |  |  | inactive | inactive | inactive | inactive | inactive |  | inactive | 
11 | C(CCOCC1CO1)COCC1CO1 (stereo not drawn) |  |  |  |  |  |  | inactive |  |  |  |  |  |  |  |  |  |  |  | 
12 | CCCCCc1cc(O)cc(O)c1 |  |  |  |  |  |  | inactive |  |  |  | inactive |  |  |  |  |  |  |  | 
13 | c1ccoc1 |  |  |  |  |  |  | inactive |  |  |  |  |  |  |  |  |  |  |  | 
